Assay outcomes as filed in PubChem BioAssay.
Shown are actives, neighbours in structure and some others; about 9.2% of the full set was active somewhere.
NPC1 promoter act: qHTS Assay for NPC1 Promoter Activators. Huh7 NPC1 promoter luciferase reporter, 24 h. Potency, µM (titrated, usually from 9.22 µM), for the others: at the highest dose activation, usual class: activators. 320,000 tested, 2.4% active. AID 485313, 2010; note: % of control where 0% means no effect; nearly all actives have a fitted effect of over 60% in size
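NPC1 promoter–luciferase Huh7 cells; 24 h compound; luminescence.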
FLuc modulator: qHTS profiling assay for firefly luciferase inhibitor/activator using purifed enzyme and Km concentrations of substrates (counterscreen for miR-21 project); Luciferin 4-monooxygenase (Photinus pyralis), P08659; purified FLuc, Km substrates, luminescence inhibition; Potency, µM (doses to about 57.5 µM), for the others: at the top dose activity change, negative = inhibition, most hits filed as inhibitors; 360,000 tested, 6.9% active;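 note: plate controls were vehicle for no effect and reference inhibitor for full effect; nearly all actives have a fitted effect of over 55% in size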
Target sequence (P08659 whole entry, looked up): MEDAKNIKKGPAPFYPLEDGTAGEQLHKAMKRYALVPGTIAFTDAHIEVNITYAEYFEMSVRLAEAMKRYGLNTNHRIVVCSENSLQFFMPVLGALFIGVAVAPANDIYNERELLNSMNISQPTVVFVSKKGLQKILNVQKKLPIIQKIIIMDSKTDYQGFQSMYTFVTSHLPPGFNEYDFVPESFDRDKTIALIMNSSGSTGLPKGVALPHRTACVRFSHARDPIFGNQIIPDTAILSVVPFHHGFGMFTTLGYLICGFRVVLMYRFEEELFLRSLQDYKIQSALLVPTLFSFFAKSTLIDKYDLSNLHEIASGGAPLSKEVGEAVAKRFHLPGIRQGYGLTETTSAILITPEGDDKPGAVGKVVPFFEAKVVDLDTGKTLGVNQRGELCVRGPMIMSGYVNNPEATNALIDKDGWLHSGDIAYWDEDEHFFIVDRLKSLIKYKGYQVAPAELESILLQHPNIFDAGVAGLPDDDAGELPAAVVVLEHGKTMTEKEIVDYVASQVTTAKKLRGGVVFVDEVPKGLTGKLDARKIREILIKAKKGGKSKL
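Purified P. pyralis luciferase, 10 nM final, with Km-level 10 uM D-luciferin and 10 uM ATP in 50 mM Tris acetate pH 7.5, 10 mM Mg acetate, 0.01% Tween-20, 0.05% BSA; 6-point qHTS titration about 60 µM downward; luminescence read.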
Rab9 prom act: qHTS Assay for Rab9 Promoter Activators; Huh7 Rab9 promoter-luciferase reporter, luminescence, 24 h; Potency, µM (top dose mostly 9.22 µM), inactives show at the top dose activation, negative = inhibition, usual class: activators; 320,000 tested, 2.8% active; note: % of control where 0% means no effect; nearly all actives have a fitted effect of over 60% in size
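Rab9 promoter-driven luciferase in stably transfected Huh7 cells; 1500 cells/well rested 2 h, exposed to compound in DMSO for 24 h at 37 °C, 5% CO2. Luminescence read 10 min after adding luciferase reagent at ambient temperature.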
ELG1 genotox: qHTS screen for small molecules that induce genotoxicity in human embryonic kidney (HEK293T) cells expressing luciferase-tagged ELG1 | AID 504466, 2011 | HEK293T ELG1-luciferase reporter, luminescence, 16 h | 330,000 tested, 1.3% active | Potency, µM (highest dose often 46 µM), for the others: top-dose activity change, positive = activation, hits mostly activators; note: % of control where 0% means no effect; nearly all actives have a fitted effect of over 60% in size
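Reporter readout depends on ELG1 protein level, which increases with genetic stress. After 16 hr compound exposure at 37 °C, luciferase activity was quantified using ONE-Glo.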
ELG1 repair inh: qHTS screen for small molecules that inhibit ELG1-dependent DNA repair in human embryonic kidney (HEK293T) cells expressing luciferase-tagged ELG1; HEK293T ELG1-luciferase reporter, luminescence, 16 h; DNA damage induced by 5-fluorouridine; Potency, µM (doses to about 46.1 µM), without a hit: top-dose activity change, negative = inhibition, usual class: inhibitors; 330,000 tested, 2.3% active; note: % is set by controls: 0 for no effect and ±100 for the full control effect; nearly all actives have a fitted effect of over 55% in size
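In this reporter screen, reduction of luminescence relative to DMSO vehicle indicated activity. Compounds and 5-fluorouridine were added together to 2,000 cells per well, incubated for 16 hr at 37 °C, then developed with ONE-Glo.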
SMN2 splice enh: qHTS Assay for Enhancers of SMN2 Splice Variant Expression; HEK293 SMN2-luciferase splicing reporter, luminescence, 30-36 h; Potency, µM (series often up to 46.1 µM), for the others: at the highest dose activity change, positive = activation, actives largely listed as activators; 210,000 tested, 2.8% active; note: % of control where 0% means no effect; nearly all actives have a fitted effect of over 55% in size
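HEK293 cells carry an SMN2 […]–luciferase reporter in which exon 7 inclusion puts luciferase in frame. Cells were plated 10-12 h before compound addition, then incubated 30-36 h at 37C. ONE-Glo luminescence was read; sodium butyrate at 4.5 mM final served as control.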
Starred values were filed as active, the others as inactive; u = inconclusive; x = no result shown; [ ] = dose if it differs, or a comment. Calls come from the whole dose curve; as a rule, active = well fitted curve in the direction sought with a large enough effect; inconclusive = small, poorly fitted or top-dose-only effect, or another doubt; inactive = no such curve, though single readings can be large; an effect the other way counts as inactive or inconclusive. Potency is the fitted concentration of half-maximal effect.

SMILES	NPC1 promoter act	FLuc modulator	Rab9 prom act	ELG1 genotox	ELG1 repair inh	SMN2 splice enh
Cc1ccccc1OCC(=O)NNC(=O)c1ccc2c(=O)n3c(nc2c1)CCC3	0%	1%	2%	0%	-8%	x
O=C(Nc1nc2c(F)cccc2s1)C1CC1	u	u	u	10%	u	x
Cc1ccc(C(=O)Nc2ccc3c(c2)CCC3)cc1	u	0.38µM*	0.32µM*	0.18µM*	u	1.4µM*
Cn1cc(C(=O)Nc2ccc3c(c2)CCC3)cn1	23%	21µM*	30%	u	u	x
Oc1ccc(N=Nc2ccc3c(c2)OCCO3)c2ncccc12	-23%	5.4µM*	-27%	u	0%	x
COc1ccc(C(=O)Nc2ccc(OCC(=O)N3CCOCC3)cc2)c(OC)c1OC	-1%	13µM*	7%	11%	u	x
COc1cccc(-c2nn3c(-c4cccc(C)c4)nnc3s2)c1	-9%	19µM*	8%	12%	u	3%
Cc1ccc(-c2cc(-c3ccccc3C)[nH]n2)c(O)c1	4µM*	11µM*	3.5µM*	u	u	-41%
O=C1c2cccnc2-c2ncccc21	3%	-1%	7%	4%	19%	7%
COc1cc(/C=C2/C(=N)N3C(c4ccccc4)=CSC3=NC2=O)ccc1OCC(=O)O	9%	27µM*	1%	-4%	16%	x
O=C(CCc1ccccc1)NC(NC(=S)Nc1ccc(Cl)cc1)C(Cl)(Cl)Cl (configuration not stated)	-4%	2%	-2%	-15%	0%	-15%
COc1ccc(NC(=O)C2CCN(c3nc(C)cc(C)n3)CC2)cc1	-5%	-2%	-9%	-1%	-14%	-1%
O=C(Cn1c(-c2cccs2)cc2ccccc21)N1CCN(c2ccc(F)cc2)CC1	x	4%	x	x	x	x
CCCCOc1ccc(-c2nc(SCC(N)=O)n[nH]2)cc1	u	11µM*	25%	12%	u	10%
Cc1ccccc1NC(=O)Nc1ccccc1C(N)=O	-1%	-12%	-2%	7%	10%	x
CCOc1ccc(NC(=O)c2ccco2)c([N+](=O)[O-])c1	2µM*	2.4µM*	1.6µM*	u	u	14µM*
O=C(CCC(=O)N1CCOc2ccccc21)NCc1cccs1	x	4%	x	x	x	x
Cc1cc(C)cc(C(=O)n2nc(C)c(S(=O)(=O)N3CCCCCC3)c2C)c1	x	-19%	x	x	x	x
O=C(NNC1=NS(=O)(=O)c2ccccc21)c1ccc([N+](=O)[O-])cc1	u	1.5µM*	28%	15%	-4%	x
CCOC(=O)CSc1nc2c(sc(=S)n2-c2ccc(OCC)cc2)c(=O)[nH]1	-3%	u	3%	-3%	21µM*	-16%
Cc1ccc(-c2cn3nc(-c4ccccc4)c(-c4ccccc4)nc3n2)cc1	4%	-13%	2%	0%	0%	x
CCCOC(=O)NC1CCS(=O)(=O)C1 (configuration not stated)	3%	0%	-7%	3%	9%	4%
CCn1c(C)cc(/C=C2/SC(=O)N(C(C)C(=O)OC)C2=O)c1C (configuration not stated)	3.2µM*	6µM*	4µM*	u	u	x
COc1ccc2c(c1)CC/C(=C/c1ccco1)C2=O	2.2µM*	0.67µM*	3.5µM*	u	u	18µM*
COc1ccc(C(=O)O/N=C(\N)Cc2ccc(Cl)c(Cl)c2)cc1OC	0%	1%	-2%	-9%	18µM*	-4%
SMILES	NPC1 promoter act	FLuc modulator	Rab9 prom act	ELG1 genotox	ELG1 repair inh	SMN2 splice enh
O=C(NC(=S)Nc1ccc2c(c1)OCCO2)c1ccccc1	0.63µM*	1.2µM*	0.89µM*	u	u	7.1µM*
COc1ccc(CCNC(=O)C(NS(=O)(=O)c2ccc3c(c2)CCN3C(C)=O)C(C)C)cc1OC (configuration not stated)	-1%	0%	-6%	0%	20%	-35%
O=C(Nc1nc(-c2ccc(S(=O)(=O)N3CCCCCC3)cc2)cs1)c1cccs1	-2%	4%	-17%	-20%	13µM*	-52%
CN(C)c1ccc(C(=O)OCC(=O)N2CCCCCC2)cc1	u	u	3.5µM*	11%	u	22%
Cc1cc(C(=O)NN=C2CCCCC2)c2ccccc2n1	-1%	4%	-6%	-1%	-2%	-14%
COc1cc2c(cc1OC)C(COc1ccc3c(C)cc(=O)oc3c1)N(C(=O)CC(C)C)CC2 (configuration not stated)	x	0%	x	x	x	-5%
CCOc1ccccc1NC(=O)c1ccccc1-c1nc(-c2ccccc2OC)no1	2%	11µM*	6%	-18%	18µM*	x
Cc1ccc(Cn2cc(CCC(=O)NC3CCC(C)CC3)c3ccccc32)cc1 (configuration not stated)	x	-2%	x	x	x	x
Cn1cccc1C(=O)OCC(=O)NCc1ccc2c(c1)OCO2	-3%	x	0%	5%	u	x
C=CCn1c(CCCOc2ccc(Cl)cc2Cl)nnc1SCC(=O)Nc1nccs1	0%	13µM*	7%	-3%	-10%	-2%
CCOC(=O)C1CCN(c2ncnc3c2c(-c2ccccc2)cn3-c2ccc(C)c(Cl)c2)CC1	x	1%	x	x	x	x
CCCCCn1c(=O)[nH]c2cc(C(=O)NCc3ccc(F)cc3)ccc2c1=O	x	-1%	x	x	x	-16%
COC(=O)c1c(-c2ccsc2)sc2ccc(-c3cc(OC)c(OC)c(OC)c3)cc12	x	x	x	-5%	9.2µM*	x
Nc1nnc(-c2cc3ccccc3oc2=O)s1	u	u	1.6µM*	u	u	18µM*
O=C(O)CSc1cc(C(=O)c2ccccc2O)cn2c(=O)c3c4c(sc3nc12)CCCC4	1%	4.3µM*	2%	12%	-7%	x
C/C(=C\C(=O)Nc1cc(C)on1)c1ccccc1	29%	12µM*	27%	14%	u	u
Cc1cccc(-c2nc(C#N)c(N3CCC(C)CC3)o2)c1	-1%	-2%	-3%	0%	-3%	x
COC(=O)c1[nH]c2c(c1C)C(=O)CC(c1cccc(OC)c1)C2 (configuration not stated)	-20%	-1%	-22%	13%	-18%	x
CC(C)N1C(=O)S/C(=C\c2ccc(-c3ccc(Cl)c(C(=O)O)c3)o2)C1=O	0.5µM*	3µM*	0.4µM*	1.2µM*	u	x
Cc1ccc(S(=O)(=O)N(C)CC(=O)NCCCn2nc(C)cc2C)cc1	x	x	x	2%	0%	x
CS(=O)(=O)C1=NSC2=NC(=O)/C(=C\c3ccc(OC(=O)c4ccco4)c(Br)c3)C(=N)N21	-1%	13µM*	2%	3%	15%	x
